The values below come from PubChem BioAssay (Tox21).

Assay [1] in a line: qHTS assay to identify aromatase inhibitors - cell viability counter screen (AID 743084).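 Also: cells stimulated with testosterone during compound exposure; nearly all actives have a fitted effect of over 55% in size.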 Also: potency is read from the fitted curve at half-maximal effect.
The target in assay [2] is Aryl hydrocarbon receptor (Homo sapiens) (UniProt P35869). Put plainly: qHTS assay to identify small molecule that activate the aryl hydrocarbon receptor (AhR) signaling pathway (AID 743085). Also: nearly all actives have a fitted effect of over 15% in size. Also: potency is read from the fitted curve at half-maximal effect.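 As to activation: HG2L7.5c1 human HepG2 liver cells with stably integrated DRE-driven firefly reporter; series mostly up to about 70 µM.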 The essentials:
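Steps: seed HepG2-AhR-luc cells; allow 5 h at 37C; pin-transfer test compound or vehicle; incubate 24 h at 37C; add viability dye (30 min, 37C) and read fluorescence; add luciferase substrate (30 min, RT) and read luminescence.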
Background: In qHTS, concentration-response curves come from the screen itself.

Assay [3] is described as follows: qHTS assay to identify small molecule that activate the aryl hydrocarbon receptor (AhR) signaling pathway - cell viability counter screen (AID 743086). Also: nearly all actives have a fitted effect of over 45% in size. Also: potency is read from the fitted curve at half-maximal effect. A digest of the protocol:
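HepG2-AhR-luc (HG2L7.5c1) cells, 4000/well, were preincubated 5 h at 37C, exposed to compound in qHTS format for 24 hr at 37C, then given CellTiter-Fluor for 30 min; viability was read as fluorescence in the reporter wells.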

The target of assay [4] is Peroxisome proliferator-activated receptor gamma (Homo sapiens) (UniProt P37231). Put plainly: qHTS assay to identify small molecule agonists of the peroxisome proliferator-activated receptor gamma (PPARg) signaling pathway (AID 743094; active = well fitted activation curve with a large enough effect in the signal ratio in the repeat runs, not every such curve was filed as active; the % refers to the signal ratio). The essentials: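 Cells from the PPARg UAS-bla HEK293H line are plated and incubated 5 h at 37C. Compounds in DMSO are pinned in and left 17 h at 37C. LiveBLAzer B/G substrate is then added for 1 h at room temperature before fluorescence is measured.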

Assay [5] can be described thus: qHTS assay to identify small molecule phospholipidosis (PLD) inducers (AID 1259344; active = well fitted curve in the direction sought with a large enough effect; an effect the other way counts as inactive or inconclusive; also: potency is read from the fitted curve at half-maximal effect). The essentials: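 After 4 h attachment on collagen I, HepG2 cells were dosed with compound alongside LipidTOX Red, kept 24 h at 37 C, fixed, and imaged for lamellar phospholipid pits.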
The target of assay [6] is Nuclear receptor subfamily 1 group I member 2 (Homo sapiens) (UniProt O75469). Put plainly: CYP3A4 induction through human pregnane X receptor (PXR) by small molecules, qHTS assay (AID 1346984). Also: nearly all actives have a fitted effect of over 40% in size. Also: potency is read from the fitted curve at half-maximal effect. The essentials:
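Quantitative HTS in DPX-2 cells, i.e. HepG2 transfected with PXR response element and CYP3A4-promoter luciferase. Compounds in DMSO incubated 24hr at 37C; then P450-Glo CYP3A4 substrate, 3uM final, 3hr; One-Glo luminescence.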

Assay [7] has the same target. Put plainly: Human pregnane X receptor (PXR) activation by small molecules, qHTS assay (AID 1346985). Also: nearly all actives have a fitted effect of over 40% in size. Also: potency is read from the fitted curve at half-maximal effect. A digest of the protocol:
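DPX-2 cells (HepG2 co-transfected with a PXR response element and a CYP3A4-promoter luciferase construct) were seeded at 2,000 per well, rested 5 hr at 37C, then exposed to DMSO-dissolved compounds for 24 hr. Activation was read as luciferase luminescence.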

Several values for one entry are separate records, joined by “and”; a condition that tells them apart may be missing. Equal values may be shown once. Records with an inconclusive call do not appear. Activity calls are given as the source filed them. Unless noted, calls follow the shape of the dose curve; as a rule, active = well fitted curve in the direction sought with a large enough effect in the repeat runs; inconclusive = weak or mixed curves; inactive = no such curve, though single readings can be large; an effect the other way counts as inactive or inconclusive.
% is scaled to controls: 0 for no effect and ±100 for the full control effect.

Peroxisome proliferator-activated receptor gamma (Homo sapiens), sequence (P37231 whole entry, looked up): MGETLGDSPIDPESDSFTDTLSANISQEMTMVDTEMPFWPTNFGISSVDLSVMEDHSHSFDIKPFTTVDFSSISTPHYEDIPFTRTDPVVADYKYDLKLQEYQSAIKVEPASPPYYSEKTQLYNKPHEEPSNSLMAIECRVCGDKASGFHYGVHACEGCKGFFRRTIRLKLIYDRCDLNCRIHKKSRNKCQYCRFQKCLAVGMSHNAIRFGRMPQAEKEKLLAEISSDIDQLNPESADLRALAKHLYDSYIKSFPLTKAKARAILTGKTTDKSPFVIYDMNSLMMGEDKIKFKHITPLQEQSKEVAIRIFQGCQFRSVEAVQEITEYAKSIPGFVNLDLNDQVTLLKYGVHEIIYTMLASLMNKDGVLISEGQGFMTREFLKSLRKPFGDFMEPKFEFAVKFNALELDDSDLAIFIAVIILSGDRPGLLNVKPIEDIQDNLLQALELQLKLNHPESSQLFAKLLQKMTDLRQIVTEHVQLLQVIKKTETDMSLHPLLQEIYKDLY
Aryl hydrocarbon receptor (Homo sapiens), sequence (P35869 whole entry, looked up): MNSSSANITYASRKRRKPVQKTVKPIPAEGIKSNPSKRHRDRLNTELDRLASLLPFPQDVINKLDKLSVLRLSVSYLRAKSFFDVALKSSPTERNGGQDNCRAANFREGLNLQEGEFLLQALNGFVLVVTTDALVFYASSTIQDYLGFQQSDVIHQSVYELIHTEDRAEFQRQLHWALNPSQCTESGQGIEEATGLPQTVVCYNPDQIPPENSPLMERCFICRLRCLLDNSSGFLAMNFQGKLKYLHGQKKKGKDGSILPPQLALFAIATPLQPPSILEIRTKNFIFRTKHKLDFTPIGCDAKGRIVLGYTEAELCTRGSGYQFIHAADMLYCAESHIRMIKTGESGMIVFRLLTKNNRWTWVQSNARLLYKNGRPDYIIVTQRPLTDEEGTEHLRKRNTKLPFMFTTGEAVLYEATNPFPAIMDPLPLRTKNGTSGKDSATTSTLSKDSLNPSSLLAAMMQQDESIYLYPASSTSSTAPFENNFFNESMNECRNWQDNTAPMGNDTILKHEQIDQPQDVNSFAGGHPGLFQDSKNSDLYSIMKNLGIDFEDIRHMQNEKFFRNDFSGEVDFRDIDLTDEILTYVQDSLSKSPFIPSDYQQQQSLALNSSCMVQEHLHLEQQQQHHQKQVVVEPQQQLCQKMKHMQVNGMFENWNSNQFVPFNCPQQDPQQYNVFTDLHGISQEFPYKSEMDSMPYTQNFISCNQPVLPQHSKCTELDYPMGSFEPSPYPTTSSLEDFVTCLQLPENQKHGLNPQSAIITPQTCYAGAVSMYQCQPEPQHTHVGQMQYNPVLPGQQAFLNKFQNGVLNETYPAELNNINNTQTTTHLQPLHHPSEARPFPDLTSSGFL

In the case of `O=C(/C=C/c1cccc(F)c1)NC1CC1`, the Potency entry in assay [1], in assay [2], in assay [3], in assay [4], in assay [5] and in assay [6] was “inactive” each time. In addition, in assay [7], the Potency is 10 µM (active).
As to `[O]=[Bi][O]C(=O)[O][Bi]=[O]`, the Potency result in assay [1], in assay [2], in assay [3], in assay [4], in assay [5] and in assay [6] was “inactive” each time. In addition, the Potency entry in assay [7] was “inactive”.
Regarding `CC1(C)S[C@@H]2[C@H](NC(=O)C3(N)CCCCC3)C(=O)N2[C@H]1C(=O)O`, the Potency entry in assay [1], in assay [2], in assay [3], in assay [5], in assay [6] and in assay [7] was “inactive” in each case.
Take `CN1C(=O)CN2CCc3ccccc3C2c2cc(Cl)ccc21` (configuration not stated): the Potency result in assay [1], in assay [3], in assay [4] and in assay [5] was “inactive” throughout. The Potency in assay [2] is 4.73 µM (active); in assay [6] it was 3.16 µM (active); in assay [7] it was 22.4 µM (active).
Consider `Cc1cc(O)c2c(c1)O[C@@]1(C)CC[C@H]3C(C)(C)CCCC34CO[C@@H]2[C@H]41` (some centres not stated), for which the Potency in assay [1] is 29.8 µM (active); in assay [7], 2.82 µM (active). In addition, the Potency result in assay [2], in assay [3], in assay [5] and in assay [6] was “inactive” each time.
For `CCN(CC)CCOCCOC(=O)C(CC)(CC)c1ccccc1`, the Potency result in assay [1], in assay [2], in assay [3] and in assay [4] was “inactive” throughout. Moreover, the figures for the Potency in assay [5], in assay [6] and in assay [7] were 10 µM (active), 31.6 µM (active) and 15.8 µM (active), respectively.
Turning to `CC(C)C(=O)OCC(=O)[C@@]12O[C@H](C3CCCCC3)O[C@@H]1C[C@H]1[C@@H]3CCC4=CC(=O)C=C[C@]4(C)[C@H]3[C@@H](O)C[C@@]12C`, the Potency entry in assay [1], in assay [2], in assay [3], in assay [4] and in assay [5] was “inactive” each time. The Potency in assay [7] was 0.631 µM (active).
`CC(C)(C)NC(=O)[C@H]1CC[C@H]2[C@@H]3CC=C4C=C(C(=O)O)CC[C@]4(C)[C@H]3CC[C@]12C`: the Potency result in assay [1], in assay [2], in assay [3] and in assay [5] was “inactive” in each case.
On to `CCC(=O)OCC(=O)[C@@]1(OC(=O)CC)[C@@H](C)C[C@H]2[C@@H]3CCC4=CC(=O)C=C[C@]4(C)[C@@]3(Cl)[C@@H](O)C[C@@]21C`, for which the Potency entry in assay [1], in assay [3] and in assay [5] was “inactive” each time. Also, in assay [2], the Potency is 10.6 µM (active).
As for `CCC(C)C(C(=O)OCC[N+](C)(CC)CC)c1ccccc1` (configuration not stated), the Potency result in assay [1], in assay [2], in assay [3] and in assay [5] was “inactive” each time.
For the compound `CC(/C=C/C=C(\C)C(=O)O[C@@H]1O[C@H](CO[C@@H]2O[C@H](CO)[C@@H](O)[C@H](O)[C@H]2O)[C@@H](O)[C@H](O)[C@H]1O)=C\C=C\C=C(C)\C=C\C=C(/C)C(=O)O[C@@H]1O[C@H](CO[C@@H]2O[C@H](CO)[C@@H](O)[C@H](O)[C@H]2O)[C@@H](O)[C@H](O)[C@H]1O`, the Potency result in assay [3], in assay [5], in assay [6] and in assay [7] was “inactive” each time.
With `CCCCCCCCCCCCCCCCCC(=O)[O][Al]`, the Potency result in assay [1], in assay [2], in assay [3] and in assay [5] was “inactive” each time.
With `O=[N+]([O-])c1ccc(Oc2ccc(N=C=S)cc2)cc1`, the Potency result in assay [1], in assay [2], in assay [3] and in assay [5] was “inactive” in each case.
In the case of `NNc1nnc(Cc2ccncc2)c2ccccc12`, the Potency entry in assay [1] and in assay [3] was “inactive” in each case. For the same compound, the Potency in assay [2] is 11.9 µM (active). For the same compound, the PLD induction in assay [5] is -2.11% [at 7.66 µM] (inactive).
Turning to `CN1CCN(C(c2ccccc2)c2ccc(Cl)cc2)CC1` (configuration not stated), the Potency entry in assay [2], in assay [4], in assay [5], in assay [6] and in assay [7] was “inactive” each time.
As to `Cc1cc(Nc2ccccc2C(=O)O)ccc1Cl`, the Potency result in assay [1] and in assay [5] was “inactive” in each case. Also, in assay [2], the Potency was 26.6 µM (active).
As to `CO[C@H]1C=CO[C@@]2(C)Oc3c(C)c(O)c4c(O)c(c5c(nc6cc(C)ccn65)c4c3C2=O)NC(=O)/C(C)=C\C=C[C@H](C)[C@H](O)[C@@H](C)[C@@H](O)[C@@H](C)[C@H](OC(C)=O)[C@@H]1C`, the Potency result in assay [5] is “inactive”. The Potency in assay [7] was 10 µM (active).
Consider `CC1(C)N=C(N)N=C(N)N1c1ccc(Cl)cc1`, for which the Potency result in assay [1], in assay [2] and in assay [3] was “inactive” in each case. Further, the PLD induction in assay [5] was -3.82% [at 7.66 µM] (inactive).
`CC(C)(CO)[C@@H](O)C(=O)NCCC(=O)NCCSSCCNC(=O)CCNC(=O)[C@H](O)C(C)(C)CO`: the Potency result in assay [1], in assay [2], in assay [3], in assay [4], in assay [5] and in assay [7] was “inactive” in each case.
As for `CC#CCC(C)[C@H](O)/C=C/[C@@H]1[C@H]2c3cccc(CCCC(=O)O)c3O[C@H]2C[C@H]1O` (some centres not stated), the Potency entry in assay [1], in assay [2], in assay [3] and in assay [5] was “inactive” throughout.
Consider `O=C(O)c1cccc(/C=C2/C[C@@H]3[C@@H](/C=C/[C@@H](O)C4CCCCC4)[C@H](O)C[C@@H]3O2)c1`, for which the Potency result in assay [1], in assay [2], in assay [3] and in assay [5] was “inactive” each time.
For `CS(=O)(=O)OCCCNCCCOS(C)(=O)=O`, the Potency entry in assay [1], in assay [2], in assay [3] and in assay [5] was “inactive” each time.
In the case of `CCN(CC)CCOc1ccc2nc(N(C)C)sc2c1`, the Potency result in assay [1], in assay [3], in assay [4], in assay [5] and in assay [6] was “inactive” in each case.
In the case of `CO[C@H]1C=CO[C@@]2(C)Oc3c(C)c(O)c4c(O)c(c(/C=N/N5CCN(C6CCCC6)CC5)c(O)c4c3C2=O)NC(=O)/C(C)=C\C=C[C@H](C)[C@H](O)[C@@H](C)[C@@H](O)[C@@H](C)[C@H](OC(C)=O)[C@@H]1C`, the Potency in assay [1] is 23.7 µM (active); in assay [3], 26.6 µM (active). Moreover, the Potency result in assay [2] and in assay [5] was “inactive” in each case.
For the compound `CC1=C(/C=C/C(C)=C/C=C/C(C)=C/C=C/C=C(C)/C=C/C=C(C)/C=C/C2=C(C)C[C@@H](O)CC2(C)C)C(C)(C)C[C@H](O)C1`, the Potency result in assay [3], in assay [5], in assay [6] and in assay [7] was “inactive” each time.
`CCC(C)[C@H]1O[C@]2(C=C[C@@H]1C)C[C@@H]1C[C@@H](C/C=C(\C)[C@@H](O[C@H]3C[C@H](OC)[C@@H](O[C@H]4C[C@H](OC)[C@H](NC(C)=O)[C@H](C)O4)[C@H](C)O3)[C@@H](C)/C=C/C=C3\CO[C@@H]4[C@H](O)C(C)=C[C@@H](C(=O)O1)[C@]34O)O2` (some centres not stated): the Potency result in assay [1], in assay [2] and in assay [5] was “inactive” in each case. The Potency in assay [3] was 11.9 µM (active) and 29.8 µM (active).
On to `CCCCCCC(=O)O[C@H]1CC[C@H]2[C@@H]3CCc4cc(O)ccc4[C@H]3CC[C@]12C`, for which the Potency result in assay [1], in assay [2], in assay [3] and in assay [5] was “inactive” each time.
